Screen size: about 16,000 compounds; about 5,700 (36%) were called active. About 24% were inconclusive and are not listed. This is one part of the list. A number with no mark means an inactive call. The call rests on the fitted dose curve; in most records, active means well fitted curve in the direction sought with a large enough effect; inconclusive means small, poorly fitted or top-dose-only effect, or effect the other way; inactive means no such curve, though single readings can be large or run the other way.

What is called AC50 is the concentration at which the activity in the assay is half-maximal.
On the % scale 0 is the no-effect control and ±100 the full control effect.

Cytochrome P450 1A2 (Homo sapiens), sequence (P05177 whole entry, looked up): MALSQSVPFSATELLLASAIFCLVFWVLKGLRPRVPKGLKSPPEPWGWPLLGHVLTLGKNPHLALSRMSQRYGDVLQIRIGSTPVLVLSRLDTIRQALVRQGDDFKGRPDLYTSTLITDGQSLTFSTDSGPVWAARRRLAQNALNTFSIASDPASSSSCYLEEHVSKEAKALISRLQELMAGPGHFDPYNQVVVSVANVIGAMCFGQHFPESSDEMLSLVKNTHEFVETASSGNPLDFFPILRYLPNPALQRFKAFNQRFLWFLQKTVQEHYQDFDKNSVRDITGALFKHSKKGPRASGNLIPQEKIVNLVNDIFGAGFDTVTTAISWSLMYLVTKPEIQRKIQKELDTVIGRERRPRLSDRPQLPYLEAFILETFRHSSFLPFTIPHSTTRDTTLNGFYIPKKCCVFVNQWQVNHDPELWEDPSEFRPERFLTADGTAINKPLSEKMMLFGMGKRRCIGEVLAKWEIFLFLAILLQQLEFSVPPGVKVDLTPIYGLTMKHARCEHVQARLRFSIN

The assay addresses Cytochrome P450 1A2 (Homo sapiens) (UniProt P05177). Description: Cytochrome panel assay with activity outcomes. To be noted: recombinant CYP, pro-luciferin dealkylation, luminescence, p450-cyp1a2; series mostly up to 57.1 µM; activity, negative = inhibition: at the top concentration.
Take `Cc1cc(C(C#N)c2cccc(Cl)c2)n2ncnc2n1` (stereo not drawn): the AC50 was 5010 nM (active).

On to `Cc1c(N2CCCC2)cc2c(c1NC(=O)c1ccccc1Cl)C(C)(C)CC2(C)C`, for which the “activity, negative = inhibition” value is -13.1% [at 2.29 µM].

Take `COC(=O)C/C=C\[C@@H](C)[C@@H](/C=N\O[C@@H](C)CN1CCCCc2nc(C)c(C)cc21)NS(=O)(=O)c1ccc(C)cc1`: the activity, negative = inhibition was -4.63% [at 11.4 µM].

As for `CCn1c(SCC(=O)Nc2ccccc2C(=O)OC)nnc1-c1ccc(N)cc1`, the AC50 is 14100 nM (active).

Consider `CC(=O)OC[C@@H]1O[C@H](CCO/N=C(\C)CCC(=O)OC[C@@H]2O[C@H](C#Cc3ccccc3)C=C[C@@H]2Oc2ccc(C)cc2)C=C[C@@H]1OC(C)=O`, for which the activity, negative = inhibition is -1.59% [at 11.4 µM].

Take `CC(C)CO/N=C1/C[C@@H](O)[C@@H](O)[C@@H]2[C@@H]3C(=O)N(C[C@@H]4CCCO4)C(=O)[C@H]3CC[C@H]12`: the activity, negative = inhibition was -4.99% [at 11.4 µM].

For the compound `O=C(Oc1ccccc1)N1CCC2(CC1)CCN(c1ncccn1)CC2`, the “activity, negative = inhibition” value was -11.2%.

As to `O=C(NCCC[N+]1=CC=N[C@H]1c1ccccc1)N1CCCc2nc(-c3ccc(Br)cc3)ccc21`, the activity, negative = inhibition was 7.37% [at 11.4 µM].

Regarding `CN(C)S(=O)(=O)Oc1ccccc1C(=O)Nc1cccc(C(F)(F)F)c1`, the AC50 is 8910 nM (active).

In the case of `CC(C)CC(C(=O)NCC1CCCO1)N(C(=O)Cn1nnc(-c2ccc(F)cc2)n1)c1ccccc1F` (stereo not drawn), the “activity, negative = inhibition” value is -7.92%.

For the compound `O=C(O)CSc1cc(C(F)(F)F)nc(-c2ccccn2)n1`, the “activity, negative = inhibition” value was -5.99%.

`O=C(Nc1cnn(Cc2ccc(Cl)cc2Cl)c1)c1cc(-c2cccs2)on1`: the AC50 is 2510 nM (active).

With `COc1ccccc1OCCCOc1ccc([N+](=O)[O-])cc1Cl`, the AC50 is 2000 nM (active).

`CCS(=O)(=O)N1CCC(C(=O)NCCCOC)CC1`: the “activity, negative = inhibition” value was 2.72%.

Consider `CCOC(=O)c1nn(-c2ccccc2)c(-c2ccccc2)c1C(=O)c1ccccc1`, for which the “activity, negative = inhibition” value was -14.5%.

With `COc1ccccc1-c1cc(-n2ccnc2)ncn1`, the AC50 is 316 nM (active).

For the compound `Cn1ncc2c(NCCc3ccccc3)nc(Cl)nc21`, the half-maximal activity concentration (AC50) was 2510 nM (active).

On to `COc1ccccc1C(=O)NN1C(=O)C2C3C=CC(O3)C2C1=O` (stereo not drawn), for which the “activity, negative = inhibition” value is -20.6%.

As for `Cc1nc(C(=O)Nc2cccc(Cl)c2Cl)nn1-c1cc(OC(C)C)c(Cl)cc1Cl`, the “activity, negative = inhibition” value is -8.72%.

Regarding `c1ccc(CNc2ccnc(-c3cccnc3)n2)cc1`, the half-maximal activity concentration (AC50) is 251 nM (active).

As to `CN(C)S(=O)(=O)Oc1ccc(Cl)cc1C(=O)Nc1cccc(C(F)(F)F)c1`, the half-maximal activity concentration (AC50) was 7080 nM (active).

With `COc1cnc(NS(=O)(=O)c2ccc(N)cc2)nc1`, the activity, negative = inhibition was -7.79% [at 25.6 µM].

For the compound `N[C@@H](Cc1c[nH]c2ccccc12)C(=O)O`, the “activity, negative = inhibition” value is -1.28%.

`O=C(Cn1c(-c2cscn2)nc2ccccc21)Nc1cc(F)ccc1F`: the AC50 is 2510 nM (active).

For `CCCc1cc(=O)[nH]c(=S)[nH]1`, the activity, negative = inhibition was -12% [at 25.6 µM].

With `Cc1cc(-c2n[nH]c(=S)o2)c(C)n1-c1ccccc1`, the AC50 is 14100 nM (active).

Consider `CC(C)(C)c1cc2c(O)c(c1)Cc1cc(C(C)(C)C)cc(c1O)Cc1cc(C(C)(C)C)cc(c1O)Cc1cc(C(C)(C)C)cc(c1O)Cc1cc(C(C)(C)C)cc(c1O)Cc1cc(C(C)(C)C)cc(c1O)Cc1cc(C(C)(C)C)cc(c1O)Cc1cc(C(C)(C)C)cc(c1O)C2`, for which the activity, negative = inhibition is -14.2% [at 11.4 µM].

Turning to `COc1cc(C)ccc1OCCCOc1ccccc1Cl`, the AC50 is 2510 nM (active).

On to `CN1CCN(c2ncc3nc(-c4cccs4)c(=O)n(Cc4cccs4)c3n2)CC1`, for which the AC50 was 15800 nM (active).

In the case of `NC1CCN(c2cccc(Cl)n2)CC1`, the AC50 was 15800 nM (active).

`COCc1nnc(NC(=O)CC(c2ccccc2)c2ccccc2)s1`: the “activity, negative = inhibition” value is 7.41%.

With `CCOC(=O)C(C)Sc1ncc(OC)c(Sc2ccc(Cl)cc2)n1` (stereo not drawn), the AC50 was 12600 nM (active).

For the compound `Cc1cccc(CNc2ccnc(-c3cccnc3)n2)c1`, the half-maximal activity concentration (AC50) was 126 nM (active).

Take `CCN(CC)C(=O)N1CCN(C)CC1`: the activity, negative = inhibition was -5.59% [at 25.6 µM].

Take `Cc1cc(-c2cccc([N+](=O)[O-])c2)nc2ccc3ccccc3c12`: the half-maximal activity concentration (AC50) is 631 nM (active).

On to `NC(N)=N[C@H](CCC(=O)O)C(=O)O`, for which the “activity, negative = inhibition” value was -0.3%.

Consider `CC(C)NC(=O)N1CCC2(CC1)CCN(C(=O)c1ccco1)CC2`, for which the “activity, negative = inhibition” value was -8.3%.

On to `CN(C)Cc1ccccc1-c1cc(-n2ccnc2)ncn1`, for which the AC50 is 5010 nM (active).

In the case of `COc1cc(C)ccc1OCCCOc1ccccc1Br`, the AC50 is 1580 nM (active).

Regarding `S=C(NCc1ccco1)N1CCN(Cc2ccco2)CC1`, the “activity, negative = inhibition” value is -25.8%.

Consider `COc1cc2c3cc1Oc1c(OC)c(OC)cc4c1[C@@H](Cc1ccc(O)c(c1)Oc1ccc(cc1)C[C@@H]3N(C)CC2)CN(C)C4`, for which the activity, negative = inhibition is -11.1% [at 11.4 µM].

With `Cc1cccc(NC(=O)CSc2nc3ccccc3c3nc(CCc4c(C)n[nH]c4C)nn23)c1`, the “activity, negative = inhibition” value is -12.8%.

For `C[C@@H](N)[C@@H](C)Cc1ccccc1`, the activity, negative = inhibition is -20% [at 11.4 µM].

For `CCn1c2ccc(Cl)cc2c2nc3ccccc3nc21`, the AC50 is 501 nM (active).

Regarding `C/C(=N\[N+](C)(C)C)c1ccc(C)c(C)c1`, the activity, negative = inhibition is -16.9% [at 2.29 µM].

As for `COCCn1c(=O)c(-c2cccs2)nc2cnc(N3CCN(C)CC3)nc21`, the AC50 was 15800 nM (active).

`CC(C(=O)NC1CCCC1)N(C(=O)c1snc(C(N)=O)c1N)c1ccc2c(c1)OCCO2` (stereo not drawn): the “activity, negative = inhibition” value was -27.6%.

With `CCCCCn1c(CN2CCCCC2C)nc2c1c(=O)n(C)c(=O)n2C` (stereo not drawn), the “activity, negative = inhibition” value is -17%.
